Assay results from PubChem BioAssay (Tox21).
Inconclusive results are not listed. Activity calls are given as the source filed them. Calls come from the whole dose curve; as a rule, active = well fitted curve in the direction sought with a large enough effect in the repeat runs; inconclusive = weak or mixed curves; inactive = no such curve, though single readings can be large; an effect the other way counts as inactive or inconclusive.

How the values were obtained:
[1] = A CellTox Green Cytotoxicity Assay to monitor cytotoxicity in HEK293 cells - 40 hour (AID 1224871); note: nearly all actives have a fitted effect of over 45% in size
How it was run: (§1)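 Tox21 screen in HEK293: membrane-impermeant cyanine dye fluoresces on binding dead-cell DNA; compound pinned 5 h post-seeding, plates held at 37 C, signal read repeatedly through 40 h.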

[2] = qHTS RealTime-Glo MT Cell Viability Assay in HEK293 cells - 16 hour (AID 1224872); note: top concentration of the series differs between compounds; nearly all actives have a fitted effect of over 50% in size
How it was run: (§2)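 Viability tracked continuously by luminescence as live cells reduce a prosubstrate for NanoLuc; HEK293 cells preincubated 5 h, compound-treated at 37 C, and read at 0, 8, 16, 24, 32 and 40 h.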

[3] = qHTS RealTime-Glo MT Cell Viability Assay in HepG2 cells - 8 hour (AID 1224873); note: nearly all actives have a fitted effect of over 55% in size
How it was run: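 HepG2 cells mixed with RealTime-Glo MT reagents (NanoLuc plus cell-permeant prosubstrate) were seeded at 600 cells/well, incubated 5 h at 37 C/5% CO2, then pinned with compounds in DMSO; nonlytic luminescence tracked viability during 40 h treatment.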

[4] = qHTS RealTime-Glo MT Cell Viability Assay in HEK293 cells - 40 hour (AID 1224874); details: RealTime-Glo luminescence; max response: hits give low values; note: nearly all actives have a fitted effect of over 50% in size
How it was run: (§3)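 HEK293 + NanoLuc + prosubstrate, 600 cells/well; 5 h, 37 C/5% CO2; compound 23 nL in DMSO by pintool; 37 C; luminescence read at 0, 8, 16, 24, 32 and 40 h time points.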

[5] = A CellTox Green Cytotoxicity Assay to monitor cytotoxicity in HEK293 cells - 24 hour (AID 1224875); note: series mostly up to about 77 µM; nearly all actives have a fitted effect of over 45% in size
How it was run: as §1

[6] = A CellTox Green Cytotoxicity Assay to monitor cytotoxicity in HepG2 cells - 16 hour (AID 1224876); note: nearly all actives have a fitted effect of over 45% in size
How it was run: (§4)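 Measurements at 0, 8, 16, 24, 32 and 40 h of treatment captured CellTox Green fluorescence in HepG2 cells that had been co-plated with reagent and preincubated 5 h at 37 C/5% CO2.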

[7] = qHTS RealTime-Glo MT Cell Viability Assay in HepG2 cells - 32 hour (AID 1224877); note: nearly all actives have a fitted effect of over 55% in size
How it was run: (§5)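 Viability was tracked continuously by NanoLuc luminescence from prosubstrate reduced by living HepG2 cells, at successive time points over 40 h of compound exposure. Cells with reagent were preincubated 5 h at 37 °C before compound addition.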

[8] = A CellTox Green Cytotoxicity Assay to monitor cytotoxicity in HepG2 cells - 24 hour (AID 1224878); note: nearly all actives have a fitted effect of over 45% in size
How it was run: as §4

[9] = A CellTox Green Cytotoxicity Assay to monitor cytotoxicity in HepG2 cells - 40 hour (AID 1224879); note: nearly all actives have a fitted effect of over 40% in size
How it was run: as §4

[10] = qHTS RealTime-Glo MT Cell Viability Assay in HEK293 cells - 0 hour (AID 1224880)
How it was run: as §3

[11] = A CellTox Green Cytotoxicity Assay to monitor cytotoxicity in HEK293 cells - 32 hour (AID 1224881); note: nearly all actives have a fitted effect of over 40% in size
How it was run: as §1

[12] = A CellTox Green Cytotoxicity Assay to monitor cytotoxicity in HepG2 cells - 0 hour (AID 1224882); note: nearly all actives have a fitted effect of over 35% in size
How it was run: as §4

[13] = A CellTox Green Cytotoxicity Assay to monitor cytotoxicity in HepG2 cells - 32 hour (AID 1224883); note: nearly all actives have a fitted effect of over 50% in size
How it was run: as §4

[14] = A CellTox Green Cytotoxicity Assay to monitor cytotoxicity in HEK293 cells - 8 hour (AID 1224884); note: nearly all actives have a fitted effect of over 35% in size
How it was run: as §1

[15] = qHTS RealTime-Glo MT Cell Viability Assay in HepG2 cells - 16 hour (AID 1224885); note: nearly all actives have a fitted effect of over 50% in size
How it was run: as §5

[16] = qHTS RealTime-Glo MT Cell Viability Assay in HEK293 cells - 24 hour (AID 1224886)
How it was run: as §2

[17] = qHTS RealTime-Glo MT Cell Viability Assay in HEK293 cells - 8 hour (AID 1224887)
How it was run: as §3

[18] = A CellTox Green Cytotoxicity Assay to monitor cytotoxicity in HEK293 cells - 16 hour (AID 1224888); note: nearly all actives have a fitted effect of over 35% in size
How it was run: as §1

[19] = qHTS RealTime-Glo MT Cell Viability Assay in HepG2 cells - 0 hour (AID 1224889); note: nearly all actives have a fitted effect of over 50% in size
How it was run: as §5

[20] = A CellTox Green Cytotoxicity Assay to monitor cytotoxicity in HepG2 cells - 8 hour (AID 1224890); note: nearly all actives have a fitted effect of over 45% in size
How it was run: as §4
% is set by controls: 0 for no effect and ±100 for the full control effect.

C[C@@H](Oc1ccc(CNC(=O)c2cccnc2Oc2ccc3c(c2)OCO3)c(F)c1)C(=O)O
inactive: Potency [1] | Potency [2] | outcome [3] | max response [4] 9.55% | outcome [5] | outcome [6] | outcome [7] | outcome [8] | Potency [9] | Potency [10] | Potency [11] | outcome [12] | Potency [13] | Potency [14] | outcome [15] | Potency [16] | Potency [17] | outcome [18] | Potency [19] | outcome [20]

C=C(C)C(=O)OCCN(CC)CC
inactive: Potency [1] | Potency [2] | outcome [3] | max response [4] 2.31% | outcome [5] | outcome [6] | outcome [7] | outcome [8] | Potency [9] | Potency [10] | Potency [11] | outcome [12] | Potency [13] | Potency [14] | outcome [15] | Potency [16] | Potency [17] | outcome [18] | Potency [19] | outcome [20]

CC(C)NCC(O)COc1cccc2[nH]ccc12 (stereo not drawn)
inactive: Potency [1] | Potency [2] | outcome [3] | max response [4] -0.192% | outcome [5] | outcome [6] | outcome [7] | outcome [8] | Potency [9] | Potency [10] | Potency [11] | outcome [12] | Potency [13] | Potency [14] | outcome [15] | Potency [16] | Potency [17] | Potency [19] | outcome [20]

Cc1ccccc1OCC(O)CO (stereo not drawn)
inactive: Potency [1] | Potency [2] | outcome [3] | max response [4] 1.4% | outcome [5] | outcome [6] | outcome [7] | outcome [8] | Potency [9] | Potency [10] | Potency [11] | outcome [12] | Potency [13] | Potency [14] | outcome [15] | Potency [16] | Potency [17] | outcome [18] | Potency [19] | outcome [20]

CCCCCCCCC(=O)Cl
inactive: Potency [1] | Potency [2] | outcome [3] | max response [4] 10.1% | outcome [5] | outcome [6] | outcome [7] | outcome [8] | Potency [9] | Potency [10] | Potency [11] | outcome [12] | Potency [13] | Potency [14] | outcome [15] | Potency [16] | Potency [17] | outcome [18] | Potency [19] | outcome [20]

O=C(O)c1cc(Cl)cc([N+](=O)[O-])c1Cl
inactive: Potency [1] | Potency [2] | outcome [3] | max response [4] 21% | outcome [5] | outcome [6] | outcome [7] | outcome [8] | Potency [9] | Potency [10] | Potency [11] | outcome [12] | Potency [13] | Potency [14] | outcome [15] | Potency [16] | Potency [17] | Potency [19] | outcome [20]

CCOC(=O)[C@H](CCc1ccccc1)N[C@@H](C)C(=O)N1C(=O)N(C)C[C@H]1C(=O)O
inactive: Potency [1] | Potency [2] | outcome [3] | max response [4] 1.75% | outcome [5] | outcome [6] | outcome [7] | outcome [8] | Potency [9] | Potency [10] | Potency [11] | outcome [12] | Potency [13] | Potency [14] | outcome [15] | Potency [16] | Potency [17] | Potency [19] | outcome [20]

CC(=O)OC(C)OC(=O)C(C)c1ccc(-c2ccccc2)c(F)c1 (stereo not drawn)
inactive: Potency [1] | Potency [2] | outcome [3] | max response [4] 3.38% | outcome [5] | outcome [6] | outcome [7] | outcome [8] | Potency [9] | Potency [10] | Potency [11] | outcome [12] | Potency [13] | Potency [14] | outcome [15] | Potency [16] | Potency [17] | outcome [18] | Potency [19] | outcome [20]

NCCN1CCOCC1
inactive: Potency [1] | Potency [2] | outcome [3] | max response [4] 1.04% | outcome [5] | outcome [6] | outcome [7] | outcome [8] | Potency [9] | Potency [10] | Potency [11] | outcome [12] | Potency [13] | Potency [14] | outcome [15] | Potency [16] | Potency [17] | Potency [19] | outcome [20]

BrCCCCCBr
inactive: Potency [1] | Potency [2] | outcome [3] | max response [4] 19.9% | outcome [5] | outcome [6] | outcome [7] | outcome [8] | Potency [9] | Potency [10] | Potency [11] | outcome [12] | Potency [13] | Potency [14] | outcome [15] | Potency [16] | Potency [17] | outcome [18] | Potency [19] | outcome [20]

O=C1CC(c2ccc(Cl)cc2)CC(=O)N1
inactive: Potency [1] | Potency [2] | outcome [3] | max response [4] -1.95% | outcome [5] | outcome [6] | outcome [7] | outcome [8] | Potency [9] | Potency [10] | Potency [11] | outcome [12] | Potency [13] | Potency [14] | outcome [15] | Potency [16] | Potency [17] | outcome [18] | Potency [19] | outcome [20]

N[C@@H](CCC(=O)N[C@@H](CS)C(=O)NCC(=O)O)C(=O)O
inactive: cytotoxicity increase [1] 2.27% [at 15.8 µM] | activity change, negative = cytotoxicity [2] 9.65% [at 15.8 µM] | viability change, negative = cytotoxic [3] -0.362% [at 15.8 µM] | max response [4] 3.69% | activity change [5] 1.6% [at 15.8 µM] | cytotoxicity increase [6] -10% [at 15.8 µM] | activity change, negative = cytotoxic [7] 2.09% [at 15.8 µM] | cytotoxicity [8] -12.9% [at 15.8 µM] | cytotoxicity increase [9] -8.24% [at 15.8 µM] | activity change, negative = cytotoxicity [10] 8.63% [at 15.8 µM] | cytotoxicity increase [11] 2.25% [at 15.8 µM] | cytotoxicity [12] -0.523% [at 15.8 µM] | cytotoxicity increase [13] -10.1% [at 15.8 µM] | cytotoxicity increase [14] 2.4% [at 15.8 µM] | activity change, negative = cytotoxic [15] 2.53% [at 15.8 µM] | activity change, negative = cytotoxicity [17] 10.5% [at 15.8 µM] | activity change [18] 0.448% [at 15.8 µM] | activity change, negative = cytotoxicity [19] 1.78% [at 15.8 µM] | cytotoxicity increase [20] -6.34% [at 15.8 µM]

C=COCCOCCOCCOC=C
inactive: Potency [1] | Potency [2] | outcome [3] | max response [4] 1.1% | outcome [5] | outcome [6] | outcome [7] | outcome [8] | Potency [9] | Potency [10] | Potency [11] | outcome [12] | Potency [13] | Potency [14] | outcome [15] | Potency [16] | Potency [17] | Potency [19] | outcome [20]

CCn1ccc(NS(=O)(=O)c2ccc(N)cc2)nc1=O
inactive: Potency [1] | Potency [2] | outcome [3] | max response [4] 5.4% | outcome [5] | outcome [6] | outcome [7] | outcome [8] | Potency [9] | Potency [10] | Potency [11] | outcome [12] | Potency [13] | Potency [14] | outcome [15] | Potency [16] | Potency [17] | Potency [19] | outcome [20]
